The record followed here is PubChem BioAssay.

Active and inactive are the calls of the source. Unless noted, the rule behind the calls is not given here.

In experiment [1] the test system is Wnt5a (protein binding on small-molecule microarray). Put plainly: Wnt5a binders on small-molecule microarray, primary screen, biophysical, 635/667 nm fluorescence (AID 1142).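 Note: fluorescence read at 667 nm with signal to noise per printed feature.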 Conditions: 635 nm fluorescence, higher = more signal.
Experiment [2] in a line: cell viability in Huh7 cells, primary screen, cytotoxicity control for HCV replication inhibitor project, CellTiter-Glo luminescence, basal, 48 h (AID 1143).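 Note: Huh7 hepatoma cells carrying a hepatitis C replication reporter with no stimulus; test concentration not given here.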 Conditions: Huh7 HCV replicon, higher = more signal, called active from +8 up or from −8 down.
Experiment [3] can be described thus: P. aeruginosa biofilm formation inhibitors, primary screen, PAO1 strain, BacTiter-Glo luminescence, LB-PBS (AID 1144). Conditions: 12 h, higher = more signal.
Experiment [4] is described as follows: CREB reporter modulators without forskolin, primary screen, cell-based, PC12, CRE-LacZ reporter, unstimulated (AID 1145). The settings on record: no forskolin, luminescence, 4.5 h, higher = more signal, called active from +8 up or from −8 down.
A short description of experiment [5]: CREB reporter modulators under forskolin, primary screen, cell-based, PC12, CRE-LacZ reporter, forskolin-stimulated (AID 1146).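 Note: PC12 cells with 6xCRE LacZ reporter stimulated by forskolin 10 µM; beta-galactosidase reporter signal reflecting CREB driven transcription.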 Conditions: luminescence, 4.5 h, higher = more signal, called active from +8 up or from −8 down.
The target of experiment [6] is Streptavidin (Streptomyces avidinii) (UniProt P22629). As to the kind of experiment: streptavidin binders on small-molecule microarray, primary screen, artefact control for SMM compound annotation, biophysical, 635/667 nm fluorescence (AID 1147).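 Note: signal reflects streptavidin binding to arrayed compounds as a control protein.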 The settings on record: streptavidin binding, higher = more signal.
Experiment [7] is described as follows: small-molecule binders of probe aInhba, primary screen, biochemical, small-molecule microarray, 635/667 nm fluorescence (AID 1148).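 Note: score merges 667nm spot fluorescence with signal-to-noise for antibody binding to printed compounds.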 The settings on record: higher = more signal.
Experiment [8] addresses Torsin-1A (Homo sapiens) (UniProt O14656). As to the kind of experiment: torsin A binders from cell lysate, primary screen, small-molecule microarray, wild-type, 635/667 nm (AID 1149). Conditions: COS7 hTOR1A-WT lysate, 635 nm fluorescence, higher = more signal.
Experiment [9] shares this target. Put plainly: small-molecule binders of mutant TOR1A in lysate, primary screen, cell lysate, small-molecule microarray, COS7 lysate, 635/667 nm fluorescence (AID 1150).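 Note: score pools 667 nm emission and signal to noise measuring lysate protein binding.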 The settings on record: COS7 hTOR1A mutant lysate, 635 nm fluorescence, higher = more signal.
The test system of experiment [10] is Sonic hedgehog protein (Shh). Put plainly: small-molecule binders of Shh protein, primary screen, biochemical, small-molecule microarray, 635/667 nm fluorescence (AID 1151).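 Note: Shh protein binding to compounds spotted on small-molecule microarray slides; score combines spot fluorescence intensity with signal-to-noise across triplicate slides.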 Conditions: small-molecule microarray binding, 635 nm fluorescence; higher = more signal.
Experiment [11] in a line: E. coli DRC41 culture turbidity changes, primary screen, E. coli filamentation inducer project, strain DRC41, OD650, 48 h (AID 1152).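 Note: E. coli MC1000 strain DRC41 lacking acrAB efflux pump and sulA.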 The settings on record: E. coli DRC41 (acrAB sulA), higher = more signal, called active from +8 up or from −8 down.
Experiment [12] in a line: small-molecule binders of probe aLefty1, primary screen, biochemical, small-molecule microarray, 635/667 nm fluorescence (AID 1153).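 Note: score merges spot fluorescence with signal-to-noise ratio from the scanned slide images.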 The settings on record: higher = more signal.
The nature of experiment [13]: PSAC antagonists in infected red cells, primary screen, cell-based, P. falciparum Indochina, OD700, 1 h (AID 1154). Conditions: P. falciparum Indochina infected RBC osmotic lysis, higher = more signal, called active from +8 up or from −8 down.
Experiment [14] can be described thus: PSAC antagonists in infected red cells, primary screen, cell-based, P. falciparum Indochina, OD700, 2 h (AID 1155).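 Note: lysis reports solute entry through the parasite surface anion channel PSAC; channel blockers reduce lysis of infected cells.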 Conditions: P. falciparum Indochina infected erythrocytes, osmotic lysis OD700; higher = more signal, called active from +8 up or from −8 down.
The nature of experiment [15]: osmotic lysis modulators in infected erythrocytes, primary screen, PSAC antagonist project, cell-based, P. falciparum Indochina, OD700, 3 h (AID 1156). The settings on record: higher = more signal, called active from +8 up or from −8 down.
The nature of experiment [16]: PSAC antagonists in infected red cells, primary screen, cell-based, P. falciparum Indochina, OD700, 18 h (AID 1157). The settings on record: P. falciparum Indochina infected erythrocytes, osmotic lysis OD700, 18 h; higher = more signal, called active from +8 up or from −8 down.
A short description of experiment [17]: modulators of S6 phosphorylation in cells, primary screen, cell-based, A549, cytoblot, luminescence, serum-stimulated (AID 1158).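 Note: serum-stimulated A549 lung adenocarcinoma cells; signal is phosphorylated S6 detected by cytoblot immunostaining with HRP secondary.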 The settings on record: A549 phospho-S6 cytoblot, 5 h, higher = more signal.
Experiment [18] addresses NADPH oxidase 2 (Homo sapiens) (UniProt P04839). Put plainly: NOX2-dependent H2O2 signal modulators, primary screen, NOX inhibitor project, cell-based, HEK293-NOX2, PMA-stimulated, Amplex Red fluorescence (AID 1159). Note: test concentration not given here. Conditions: 45 min, higher = more signal, called active from +8 up or from −8 down.
Experiment [19] concerns the target NADPH oxidase 4 (Homo sapiens) (UniProt Q9NPH5). As to the kind of experiment: NOX4-dependent H2O2 signal modulators, primary screen, NOX inhibitor project, cell-based, HEK293-NOX4, tetracycline-induced, Amplex Red fluorescence (AID 1160). Conditions: 45 min, higher = more signal, called active from +8 up or from −8 down.
In experiment [20] the target is NADPH oxidase 5 (Homo sapiens) (UniProt Q96PH1). Put plainly: NOX5-dependent H2O2 signal modulators, primary screen, NOX inhibitor project, cell-based, HEK293-NOX5, Amplex Red fluorescence (AID 1161). The settings on record: HEK293-NOX5, ionomycin, 45 min, higher = more signal.
NADPH oxidase 5 (Homo sapiens), sequence (Q96PH1 whole entry, looked up): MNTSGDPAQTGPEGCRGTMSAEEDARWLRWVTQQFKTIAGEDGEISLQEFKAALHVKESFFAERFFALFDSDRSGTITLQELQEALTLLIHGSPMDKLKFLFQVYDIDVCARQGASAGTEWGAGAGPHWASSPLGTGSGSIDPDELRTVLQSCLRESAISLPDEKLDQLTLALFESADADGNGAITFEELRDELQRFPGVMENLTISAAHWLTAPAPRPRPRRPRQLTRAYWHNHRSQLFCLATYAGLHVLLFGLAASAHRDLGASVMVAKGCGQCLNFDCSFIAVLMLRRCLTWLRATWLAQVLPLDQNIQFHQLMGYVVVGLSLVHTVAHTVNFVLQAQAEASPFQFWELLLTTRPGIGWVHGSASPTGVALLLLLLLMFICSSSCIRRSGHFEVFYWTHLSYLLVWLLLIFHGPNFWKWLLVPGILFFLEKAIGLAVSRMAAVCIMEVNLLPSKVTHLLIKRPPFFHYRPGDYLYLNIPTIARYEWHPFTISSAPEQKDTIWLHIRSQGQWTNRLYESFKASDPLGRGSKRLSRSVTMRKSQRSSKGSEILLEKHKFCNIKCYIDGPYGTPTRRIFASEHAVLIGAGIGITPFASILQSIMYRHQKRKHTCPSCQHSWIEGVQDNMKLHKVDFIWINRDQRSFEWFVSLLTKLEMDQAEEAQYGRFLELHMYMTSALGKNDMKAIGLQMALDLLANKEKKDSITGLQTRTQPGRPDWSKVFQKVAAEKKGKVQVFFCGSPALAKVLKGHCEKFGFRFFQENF

Torsin-1A (Homo sapiens), sequence (O14656 whole entry, looked up): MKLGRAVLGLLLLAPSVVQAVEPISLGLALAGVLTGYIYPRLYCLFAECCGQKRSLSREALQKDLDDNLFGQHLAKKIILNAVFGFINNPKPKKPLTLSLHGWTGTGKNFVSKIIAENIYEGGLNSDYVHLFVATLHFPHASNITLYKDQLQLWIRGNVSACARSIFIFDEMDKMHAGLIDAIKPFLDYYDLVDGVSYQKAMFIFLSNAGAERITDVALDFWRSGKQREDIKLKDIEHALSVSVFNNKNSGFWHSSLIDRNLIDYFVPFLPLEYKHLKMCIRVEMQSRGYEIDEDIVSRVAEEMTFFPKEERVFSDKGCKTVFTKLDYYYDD
NADPH oxidase 2 (Homo sapiens), sequence (P04839 whole entry, looked up): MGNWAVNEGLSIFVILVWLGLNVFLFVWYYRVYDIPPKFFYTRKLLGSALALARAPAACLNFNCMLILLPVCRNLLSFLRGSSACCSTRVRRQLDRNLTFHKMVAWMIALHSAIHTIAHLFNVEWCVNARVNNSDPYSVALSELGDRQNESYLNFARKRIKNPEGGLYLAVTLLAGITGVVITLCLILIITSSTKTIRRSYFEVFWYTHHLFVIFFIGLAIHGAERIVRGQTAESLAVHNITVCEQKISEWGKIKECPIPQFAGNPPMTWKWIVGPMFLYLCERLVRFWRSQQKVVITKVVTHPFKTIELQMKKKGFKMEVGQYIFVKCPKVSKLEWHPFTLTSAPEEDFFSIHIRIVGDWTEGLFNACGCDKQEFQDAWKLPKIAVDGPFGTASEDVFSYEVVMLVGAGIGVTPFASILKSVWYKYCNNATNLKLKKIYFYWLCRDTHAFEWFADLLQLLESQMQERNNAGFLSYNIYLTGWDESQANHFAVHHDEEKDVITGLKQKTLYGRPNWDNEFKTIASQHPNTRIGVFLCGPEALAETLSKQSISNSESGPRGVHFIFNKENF
Streptavidin (Streptomyces avidinii), sequence (P22629 whole entry, looked up): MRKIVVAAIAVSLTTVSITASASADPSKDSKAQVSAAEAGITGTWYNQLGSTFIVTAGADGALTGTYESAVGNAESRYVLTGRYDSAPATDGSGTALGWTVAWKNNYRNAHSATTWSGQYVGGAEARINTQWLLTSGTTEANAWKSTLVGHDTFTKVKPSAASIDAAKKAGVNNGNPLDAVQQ
NADPH oxidase 4 (Homo sapiens), sequence (Q9NPH5 whole entry, looked up): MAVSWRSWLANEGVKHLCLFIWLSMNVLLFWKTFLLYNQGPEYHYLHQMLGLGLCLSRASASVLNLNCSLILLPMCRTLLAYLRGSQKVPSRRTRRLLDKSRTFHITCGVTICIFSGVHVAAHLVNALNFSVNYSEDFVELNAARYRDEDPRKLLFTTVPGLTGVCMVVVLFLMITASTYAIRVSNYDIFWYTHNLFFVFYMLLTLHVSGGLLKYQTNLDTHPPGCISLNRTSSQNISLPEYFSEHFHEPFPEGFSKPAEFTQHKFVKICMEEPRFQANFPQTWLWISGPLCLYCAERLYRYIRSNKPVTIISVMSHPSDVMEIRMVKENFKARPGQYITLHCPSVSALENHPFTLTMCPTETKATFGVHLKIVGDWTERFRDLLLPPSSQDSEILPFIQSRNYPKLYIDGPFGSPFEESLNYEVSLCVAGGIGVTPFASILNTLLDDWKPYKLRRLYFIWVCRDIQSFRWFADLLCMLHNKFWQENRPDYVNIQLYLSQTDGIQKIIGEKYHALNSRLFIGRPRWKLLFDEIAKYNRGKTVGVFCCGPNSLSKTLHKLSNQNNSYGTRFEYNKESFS

Regarding `COc1ccc([Si](C)(C)[C@H]2[C@H](CCO)O[C@@]3(C(=O)N(Cc4ccccc4)c4ccc(NC(=O)[C@H](C)O)cc43)[C@@H]2C)cc1`, the composite z-score in experiment [1] was determined as 0.571; in experiment [6], 0.0684; in experiment [7] it was 0.0659; with Torsin-1A (Homo sapiens) [8], 0.569; with Torsin-1A (Homo sapiens) [9] it was 0.437; in experiment [10], 1.33. This molecule also returned a composite z-score in [12] of 0.013. Moreover, the z-score in experiment [2] was -7.85 (inactive); in experiment [3] it was -1.29 (inactive); in [4], 20.8 (active); in [5], 1.12 (inactive); in experiment [11], -0.0149 (inactive); in experiment [13], 10.8 (active). Further, the z-score in [14] was 2.73 (inactive); in experiment [15], 0.0811 (inactive); in experiment [16], 1.43 (inactive); in experiment [17], 0.0757; in experiment [18], -0.699 (inactive); in experiment [19] it was 0.488 (inactive). For the same molecule, the z-score in [20] stood at 1.66.
In the case of `C=CCNC(=O)[C@H]1[C@@H]2C(=O)O[C@@H](c3ccccc3)[C@@H](c3ccccc3)N2[C@@H](c2ccc(OCCO)cc2)[C@]12C(=O)N(C(=O)OCCOC)c1ccc(C#CCNC(N)=O)cc12`, the composite z-score in experiment [1] is 0.0992; in experiment [6], 0.286; in experiment [7] it was -0.0313; with Torsin-1A (Homo sapiens) [8] it was 0.668; in the experiment with Torsin-1A (Homo sapiens) [9] it was 0.83; in [10], 0.984. The molecule also had a composite z-score in experiment [12] of 0.298. The z-score in experiment [2] was -0.646 (inactive); in experiment [3], -1.36 (inactive); in experiment [4], -0.618 (inactive); in [5], -0.779 (inactive); in [11], 0.33 (inactive); in [13], 2.53 (inactive). The z-score in experiment [14] was 0.666 (inactive); in [15], 1.09 (inactive); in experiment [16], 0.83 (inactive); in [17] it was 0.387; in experiment [18], 1.76 (inactive); in experiment [19], 1.44 (inactive). In addition, in experiment [20], the z-score came to 0.12.
Regarding `O=C(N1CCOCC1)[C@]1(CCS(=O)(=O)c2ccccc2)N=C(c2ccc(OCCCO)cc2)O[C@@H]1c1ccccc1`, the composite z-score in experiment [1] is 0.308; in experiment [6], 0.947; in experiment [7], 0.212; in the experiment with Torsin-1A (Homo sapiens) [8], 0.46; in the experiment with Torsin-1A (Homo sapiens) [9] it was 0.77; in experiment [10], -0.19. Besides, the composite z-score in experiment [12] was 0.441. Further, the z-score in experiment [2] was -2.3 (inactive); in [3] it was 0.863 (inactive); in [4], 1.1 (inactive); in experiment [5], 0.711 (inactive); in experiment [11], 0.427 (inactive); in experiment [13], 27.2 (active). Moreover, the z-score was 20 (active) in experiment [14]; 3.43 (inactive) in experiment [15]; 2.61 (inactive) in [16]; 0.0315 in experiment [17]; 0.348 (inactive) in experiment [18]; 1.72 (inactive) in experiment [19]. This molecule had a z-score in [20] of 1.16.
Take `COCCOC(=O)N1C(=O)[C@@]2(c3ccccc31)[C@H](C(=O)Nc1nc3ccccc3s1)[C@H]1C(=O)O[C@H](c3ccccc3)[C@H](c3ccccc3)N1[C@@H]2c1ccccc1OCCO`: the composite z-score in experiment [1] stood at 0.0847; in [6] it was 1.39; in experiment [7], 0.379; with Torsin-1A (Homo sapiens) [8], 0.282; with Torsin-1A (Homo sapiens) [9], 0.781; in [10], 0.733. In [12], this molecule gave a composite z-score of 0.941. Further, the z-score in [2] was -3.65 (inactive); in [3], -0.457 (inactive); in [4], -0.207 (inactive); in experiment [5] it was -0.144 (inactive); in experiment [11] it was 0.253 (inactive); in experiment [13], 4.98 (inactive). Besides, the z-score was 2.57 (inactive) in experiment [14]; 0.0618 (inactive) in [15]; 1.95 (inactive) in [16]; -0.0149 in experiment [17]; 1.91 (inactive) in experiment [18]; -0.601 (inactive) in experiment [19]. The z-score in experiment [20] was 1.17.
